Results as given in the supplement of paper PMC10849652.
Targets with a hit are over-represented here; the source holds about 8,800 in all. About 0.5% of all pairs of compound and target were hits.

What was measured:
Assay in all cases: log2 fold change, soluble protein after heating vs DMSO (PISA); higher = thermal stabilisation; K562 lysate, 10 uM; active = over 0.2 and 3.5 SD of the protein, either way, in both replicates (recomputed)
[1] = compound: NCC(=O)Nc1ccc(-n2nc(C(F)(F)F)cc2-c2ccc3c(ccc4ccccc43)c2)cc1
Summary of the method: (§1)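 Pellets of K562 cells were dounce-homogenised in PBS pH 7.4 with 1 mM MgCl2, and the crude extract was held at 1 mg/mL protein for a 30 min treatment with 10 μM compound. Aliquots were heated for 3 min over 48°C-58°C and pooled before NP-40 was added to 0.5% at 4°C. The supernatant from 21,000xg for 90 min was quantified by TMTpro 16plex LC-MS/MS with channel sums equalised. Values are reported from duplicates as log-two fold change in thermal stability relative to solvent controls.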

vorinostat = compound: O=C(CCCCCCC(=O)Nc1ccccc1)NO [vorinostat]
Summary of the method: as §1

silmitasertib = compound: O=C(O)c1ccc2c(c1)nc(Nc1cccc(Cl)c1)c1ccncc12 [silmitasertib]
Summary of the method: as §1

[2] = compound: O=C1NC(=O)C(c2cnc3ccccn23)=C1c1cn2c3c(cc(F)cc13)CN(C(=O)N1CCCCC1)CC2
Summary of the method: as §1

entospletinib = compound: c1cn2cc(-c3ccc4cn[nH]c4c3)nc(Nc3ccc(N4CCOCC4)cc3)c2n1 [entospletinib]
Summary of the method: as §1

Measured: log2 fold change

PDCD4 (UniProt Q53EL6)
active: vorinostat -0.378
inactive: [1] 0.004 | silmitasertib 0.014 | [2] 0.003 | entospletinib 0.038

POLD3 (UniProt Q15054)
inactive: [1] 0.045 | silmitasertib -0.02 | [2] -0.03 | entospletinib 0.011
active: vorinostat -0.335

PLEKHO2 (UniProt Q8TD55)
inactive: [1] 0.045 | vorinostat -0.103 | silmitasertib 0.347 | [2] -0.018 | entospletinib 0.082

PHKA1 (UniProt P46020)
active: vorinostat -0.223
inactive: [1] 0.002 | silmitasertib 0.184 | [2] -0.001 | entospletinib -0.01

PCLAF (UniProt Q15004)
active: vorinostat -0.29
inactive: [1] 0.022 | silmitasertib -0.029 | [2] -0.025 | entospletinib 0.009

PRKACB isoform 2 (UniProt P22694)
inactive: [1] -0.014 | vorinostat -0.018 | silmitasertib 0.054 | [2] 0.002 | entospletinib 0.042

PTPN6 isoform 4 (UniProt P29350)
Sequence of UniProt P29350 (P29350 whole entry, looked up): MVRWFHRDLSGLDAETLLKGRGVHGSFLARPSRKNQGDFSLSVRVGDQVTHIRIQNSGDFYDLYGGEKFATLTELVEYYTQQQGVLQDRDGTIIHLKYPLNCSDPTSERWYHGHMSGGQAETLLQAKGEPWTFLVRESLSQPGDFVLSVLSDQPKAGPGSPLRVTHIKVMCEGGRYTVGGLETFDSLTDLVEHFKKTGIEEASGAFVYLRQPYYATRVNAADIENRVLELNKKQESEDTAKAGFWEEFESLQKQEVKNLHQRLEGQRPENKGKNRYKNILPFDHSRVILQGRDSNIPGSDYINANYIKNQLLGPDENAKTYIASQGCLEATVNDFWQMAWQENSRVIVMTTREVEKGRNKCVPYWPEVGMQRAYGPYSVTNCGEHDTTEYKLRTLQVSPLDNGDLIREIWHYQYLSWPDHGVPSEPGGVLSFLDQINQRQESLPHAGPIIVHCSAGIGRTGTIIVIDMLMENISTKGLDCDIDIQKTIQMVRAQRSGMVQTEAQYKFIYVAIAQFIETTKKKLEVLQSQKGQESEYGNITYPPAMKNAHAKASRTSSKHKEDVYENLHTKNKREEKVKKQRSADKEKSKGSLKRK
inactive: [1] -0.001 | vorinostat -0.039 | silmitasertib 0.078 | [2] 0.006 | entospletinib 0.107

PIR (UniProt O00625)
inactive: [1] 0.015 | vorinostat 0.035 | silmitasertib -0.049 | [2] -0.013 | entospletinib -0.035

PHOSPHO2 (UniProt Q8TCD6)
inactive: [1] -0.051 | vorinostat 0.181 | silmitasertib -0.002 | [2] 0.001 | entospletinib -0.116

PHACTR4 isoform 2 (UniProt Q8IZ21)
inactive: [1] 0.025 | vorinostat 0.014 | silmitasertib 0.01 | [2] 0.009 | entospletinib -0.024

PRC1 (UniProt O43663)
inactive: [1] 0.012 | silmitasertib 0.046 | [2] -0.02 | entospletinib 0.023
active: vorinostat -0.387

PDXDC1 (UniProt Q6P996)
inactive: [1] -0.041 | silmitasertib 0.038 | [2] 0.018 | entospletinib -0.019
active: vorinostat -0.233

PTGES2 (UniProt Q9H7Z7)
inactive: [1] -0.175 | vorinostat -0.197 | silmitasertib 0.304 | [2] 0.12 | entospletinib 0.085

PMS2 (UniProt P54278)
inactive: [1] 0.064 | silmitasertib 0.026 | [2] 0.027 | entospletinib 0.001
active: vorinostat -0.384

PDF (UniProt Q9HBH1)
Sequence of UniProt Q9HBH1 (Q9HBH1 whole entry, looked up): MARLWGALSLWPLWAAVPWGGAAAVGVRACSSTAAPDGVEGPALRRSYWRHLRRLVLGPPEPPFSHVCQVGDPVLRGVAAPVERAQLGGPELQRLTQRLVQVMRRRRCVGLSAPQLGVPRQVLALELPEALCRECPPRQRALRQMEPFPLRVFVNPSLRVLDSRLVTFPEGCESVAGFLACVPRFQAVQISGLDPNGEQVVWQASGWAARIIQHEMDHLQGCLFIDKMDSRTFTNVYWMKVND
inactive: [1] -0.095 | vorinostat -0.232 | silmitasertib 0.044 | [2] 0 | entospletinib -0.004

POLA1 (UniProt P09884)
active: vorinostat -0.293
inactive: [1] 0.009 | silmitasertib -0.019 | [2] 0.006 | entospletinib -0.016

POMP (UniProt Q9Y244)
inactive: [1] -0.016 | vorinostat -0.028 | silmitasertib 0.05 | [2] 0.014 | entospletinib -0.12

POGK (UniProt Q9P215)
inactive: [1] 0.018 | vorinostat -0.173 | silmitasertib 0.002 | [2] -0.083 | entospletinib 0.3

PSTPIP2 (UniProt Q9H939)
Sequence of UniProt Q9H939 (Q9H939 whole entry, looked up): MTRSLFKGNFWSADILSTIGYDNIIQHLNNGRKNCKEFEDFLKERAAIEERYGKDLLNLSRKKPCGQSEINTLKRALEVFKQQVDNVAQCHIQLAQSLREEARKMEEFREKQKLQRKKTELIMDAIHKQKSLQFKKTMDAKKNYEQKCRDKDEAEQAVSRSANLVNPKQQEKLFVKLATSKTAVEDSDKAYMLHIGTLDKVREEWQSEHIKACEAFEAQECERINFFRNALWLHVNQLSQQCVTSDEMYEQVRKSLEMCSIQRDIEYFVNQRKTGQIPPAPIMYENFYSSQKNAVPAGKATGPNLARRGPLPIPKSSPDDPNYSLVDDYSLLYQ
active: vorinostat -0.312
inactive: [1] 0.046 | silmitasertib 0.04 | [2] 0.017 | entospletinib -0.005

PIAS2 (UniProt O75928)
active: [1] 0.469 | vorinostat -0.334
inactive: silmitasertib -0.091 | [2] -0.054 | entospletinib 0.01

PES1 (UniProt O00541)
Sequence of UniProt O00541 (O00541 whole entry, looked up): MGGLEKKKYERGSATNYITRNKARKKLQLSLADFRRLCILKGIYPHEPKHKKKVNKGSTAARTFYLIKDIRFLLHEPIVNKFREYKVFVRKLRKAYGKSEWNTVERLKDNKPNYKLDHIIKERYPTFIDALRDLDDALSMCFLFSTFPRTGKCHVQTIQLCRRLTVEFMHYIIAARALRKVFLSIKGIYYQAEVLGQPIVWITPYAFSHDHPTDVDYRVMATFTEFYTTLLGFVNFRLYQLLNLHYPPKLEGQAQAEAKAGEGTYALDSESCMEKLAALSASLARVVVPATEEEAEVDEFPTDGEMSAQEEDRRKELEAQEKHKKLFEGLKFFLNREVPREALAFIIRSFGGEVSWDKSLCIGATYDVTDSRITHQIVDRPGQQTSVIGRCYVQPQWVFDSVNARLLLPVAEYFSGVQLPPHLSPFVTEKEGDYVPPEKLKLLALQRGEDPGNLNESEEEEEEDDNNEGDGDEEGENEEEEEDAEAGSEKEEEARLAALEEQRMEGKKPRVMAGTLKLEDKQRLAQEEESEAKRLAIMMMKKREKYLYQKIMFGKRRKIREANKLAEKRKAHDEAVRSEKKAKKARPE
inactive: [1] 0.03 | vorinostat -0.193 | silmitasertib 0.037 | [2] 0.014 | entospletinib -0.015

PDE4DIP (UniProt E9PS60)
inactive: [1] 0.002 | vorinostat -0.157 | silmitasertib 0.082 | [2] 0.039 | entospletinib 0.103

PDIA4 (UniProt P13667)
inactive: [1] 0.001 | vorinostat 0.119 | silmitasertib -0.011 | [2] 0.021 | entospletinib 0.004

PIGO (UniProt Q8TEQ8)
inactive: [1] -0.156 | vorinostat 0.15 | silmitasertib 0.18 | [2] 0.121 | entospletinib -0.015

PDCD10 (UniProt Q9BUL8)
Sequence of UniProt Q9BUL8 (Q9BUL8 whole entry, looked up): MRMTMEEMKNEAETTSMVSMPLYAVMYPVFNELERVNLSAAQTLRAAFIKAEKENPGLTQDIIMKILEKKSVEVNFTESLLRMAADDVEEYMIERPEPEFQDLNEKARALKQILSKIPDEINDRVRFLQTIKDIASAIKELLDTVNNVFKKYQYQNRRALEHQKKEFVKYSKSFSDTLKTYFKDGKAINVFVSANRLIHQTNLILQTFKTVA
inactive: [1] -0.009 | vorinostat 0.158 | silmitasertib -0.001 | [2] -0.037 | entospletinib 0.011

PPT2 isoform 3 (UniProt Q9UMR5)
active: vorinostat 0.398
inactive: [1] 0.055 | silmitasertib 0.034 | [2] -0.018 | entospletinib -0.006

PKN1 isoform 2 (UniProt Q16512)
inactive: [1] 0.002 | vorinostat -0.131 | silmitasertib -0.012 | [2] -0.138 | entospletinib -0.009

PPP2R5B (UniProt Q15173)
inactive: [1] 0.077 | vorinostat -0.075 | silmitasertib -0.007 | [2] -0.065 | entospletinib 0.028

PLIN2 (UniProt Q99541)
inactive: [1] 0.012 | vorinostat 0.063 | silmitasertib -0.008 | [2] 0.008 | entospletinib -0.032

PTPN7 isoform 3 (UniProt P35236)
Sequence of UniProt P35236 (P35236 whole entry, looked up): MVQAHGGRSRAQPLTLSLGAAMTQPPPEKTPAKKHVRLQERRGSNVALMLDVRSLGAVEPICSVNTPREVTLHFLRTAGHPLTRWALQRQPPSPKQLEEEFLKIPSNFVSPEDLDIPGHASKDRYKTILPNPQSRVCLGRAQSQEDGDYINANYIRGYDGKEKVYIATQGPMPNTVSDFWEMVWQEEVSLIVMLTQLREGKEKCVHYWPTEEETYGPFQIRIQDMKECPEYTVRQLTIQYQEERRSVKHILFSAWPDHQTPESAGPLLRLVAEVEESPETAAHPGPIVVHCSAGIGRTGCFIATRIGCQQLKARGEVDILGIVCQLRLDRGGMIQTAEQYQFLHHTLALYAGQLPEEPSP
inactive: [1] 0.031 | silmitasertib 0.01 | [2] -0.044 | entospletinib -0.008
active: vorinostat -0.491

PRKCSH (UniProt P14314)
inactive: [1] 0.002 | vorinostat 0.141 | silmitasertib -0.015 | [2] -0.001 | entospletinib 0.001

PUS1 (UniProt Q9Y606)
active: vorinostat -0.321
inactive: [1] 0.04 | silmitasertib 0.041 | [2] -0.013 | entospletinib -0.022

POLR2B (UniProt P30876)
inactive: [1] 0.03 | silmitasertib 0.034 | [2] 0.024 | entospletinib -0.008
active: vorinostat -0.344

PTPN2 (UniProt P17706)
Sequence of UniProt P17706 (P17706 whole entry, looked up): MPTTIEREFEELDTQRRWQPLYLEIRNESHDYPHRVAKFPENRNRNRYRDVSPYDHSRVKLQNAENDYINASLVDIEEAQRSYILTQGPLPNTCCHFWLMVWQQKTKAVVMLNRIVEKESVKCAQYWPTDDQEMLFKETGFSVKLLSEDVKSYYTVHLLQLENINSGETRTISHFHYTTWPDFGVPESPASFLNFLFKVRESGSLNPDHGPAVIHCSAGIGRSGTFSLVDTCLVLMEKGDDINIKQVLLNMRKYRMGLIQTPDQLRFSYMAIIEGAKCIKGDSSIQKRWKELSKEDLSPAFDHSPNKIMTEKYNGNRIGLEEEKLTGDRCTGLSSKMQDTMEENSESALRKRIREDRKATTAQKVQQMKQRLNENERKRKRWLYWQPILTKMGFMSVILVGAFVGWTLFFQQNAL
inactive: [1] -0.005 | silmitasertib 0.024 | [2] -0.002 | entospletinib 0.07
active: vorinostat -0.298

PFDN2 (UniProt Q9UHV9)
inactive: [1] -0.049 | vorinostat 0.098 | silmitasertib 0.015 | [2] -0.068 | entospletinib 0.007

POLD1 (UniProt P28340)
inactive: [1] 0.016 | silmitasertib 0.016 | [2] 0.005 | entospletinib -0.009
active: vorinostat -0.245

PDCD6IP (UniProt Q8WUM4)
inactive: [1] 0.065 | silmitasertib -0.005 | [2] 0.009 | entospletinib -0.009
active: vorinostat -0.332

PRKAB2 (UniProt O43741)
inactive: [1] -0.006 | vorinostat -0.009 | silmitasertib 0.111 | [2] 0.096 | entospletinib 0.013

PPP3CA isoform 2 (UniProt Q08209)
inactive: [1] 0.006 | vorinostat 0.042 | silmitasertib 0.014 | [2] -0.025 | entospletinib 0.066

PRKCA (UniProt P17252)
inactive: [1] -0.045 | vorinostat -0.14 | silmitasertib 0.044 | [2] 0.087 | entospletinib 0.018

PPCDC (UniProt Q96CD2)
inactive: [1] 0.001 | vorinostat -0.002 | silmitasertib 0.071 | [2] -0.015 | entospletinib 0.002

PTP4A1 (UniProt Q93096)
active: vorinostat -0.292
inactive: [1] 0.019 | silmitasertib -0.003 | [2] 0.014 | entospletinib -0.009

PRPF6 (UniProt O94906)
Sequence of UniProt O94906 (O94906 whole entry, looked up): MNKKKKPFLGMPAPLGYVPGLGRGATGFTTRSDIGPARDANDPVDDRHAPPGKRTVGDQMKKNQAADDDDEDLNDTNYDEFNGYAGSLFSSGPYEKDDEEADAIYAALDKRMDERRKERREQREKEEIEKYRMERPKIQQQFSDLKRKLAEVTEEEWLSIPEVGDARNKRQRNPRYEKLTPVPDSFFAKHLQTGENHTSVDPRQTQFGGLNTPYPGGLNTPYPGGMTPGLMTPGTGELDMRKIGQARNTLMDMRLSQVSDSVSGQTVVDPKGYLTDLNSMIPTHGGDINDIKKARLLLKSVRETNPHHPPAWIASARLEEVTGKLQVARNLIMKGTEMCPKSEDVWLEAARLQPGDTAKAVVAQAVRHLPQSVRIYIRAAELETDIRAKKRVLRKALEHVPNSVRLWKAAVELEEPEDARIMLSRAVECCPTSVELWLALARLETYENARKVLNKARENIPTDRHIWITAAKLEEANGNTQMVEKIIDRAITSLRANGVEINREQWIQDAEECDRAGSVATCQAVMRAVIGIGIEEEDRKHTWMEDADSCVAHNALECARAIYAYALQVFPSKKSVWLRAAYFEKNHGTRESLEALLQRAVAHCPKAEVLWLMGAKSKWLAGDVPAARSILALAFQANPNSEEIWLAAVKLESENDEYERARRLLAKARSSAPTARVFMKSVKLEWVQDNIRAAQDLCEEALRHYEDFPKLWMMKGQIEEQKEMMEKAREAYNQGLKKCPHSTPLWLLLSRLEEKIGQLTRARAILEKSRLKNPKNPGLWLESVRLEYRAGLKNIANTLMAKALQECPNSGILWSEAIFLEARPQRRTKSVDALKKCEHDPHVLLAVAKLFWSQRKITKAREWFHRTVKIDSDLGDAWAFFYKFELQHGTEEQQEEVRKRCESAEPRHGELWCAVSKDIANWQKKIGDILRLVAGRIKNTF
inactive: [1] 0.002 | silmitasertib 0.047 | [2] 0.004 | entospletinib 0.026
active: vorinostat -0.262

PDE2A (UniProt O00408)
inactive: [1] 0.195 | vorinostat 0.117 | silmitasertib 0.022 | [2] 0.071 | entospletinib 0.01

PFN1 (UniProt P07737)
inactive: [1] -0.006 | vorinostat 0.083 | silmitasertib -0.004 | [2] -0.014 | entospletinib 0.006

PTK2 (UniProt Q05397)
inactive: [1] -0.017 | vorinostat -0.137 | silmitasertib 0 | [2] -0.056 | entospletinib 0.175

PRKACA (UniProt P17612)
inactive: [1] -0.114 | vorinostat 0.007 | silmitasertib -0.02 | [2] 0.033 | entospletinib 0.03

PRPF38A (UniProt Q8NAV1)
inactive: [1] -0.059 | vorinostat -0.278 | silmitasertib 0.03 | [2] 0.03 | entospletinib 0.055

PUM1 isoform 3 (UniProt Q14671)
inactive: [1] 0.027 | vorinostat -0.192 | silmitasertib 0 | [2] -0.004 | entospletinib -0.009

PLK1 (UniProt P53350)
Sequence of UniProt P53350 (P53350 whole entry, looked up): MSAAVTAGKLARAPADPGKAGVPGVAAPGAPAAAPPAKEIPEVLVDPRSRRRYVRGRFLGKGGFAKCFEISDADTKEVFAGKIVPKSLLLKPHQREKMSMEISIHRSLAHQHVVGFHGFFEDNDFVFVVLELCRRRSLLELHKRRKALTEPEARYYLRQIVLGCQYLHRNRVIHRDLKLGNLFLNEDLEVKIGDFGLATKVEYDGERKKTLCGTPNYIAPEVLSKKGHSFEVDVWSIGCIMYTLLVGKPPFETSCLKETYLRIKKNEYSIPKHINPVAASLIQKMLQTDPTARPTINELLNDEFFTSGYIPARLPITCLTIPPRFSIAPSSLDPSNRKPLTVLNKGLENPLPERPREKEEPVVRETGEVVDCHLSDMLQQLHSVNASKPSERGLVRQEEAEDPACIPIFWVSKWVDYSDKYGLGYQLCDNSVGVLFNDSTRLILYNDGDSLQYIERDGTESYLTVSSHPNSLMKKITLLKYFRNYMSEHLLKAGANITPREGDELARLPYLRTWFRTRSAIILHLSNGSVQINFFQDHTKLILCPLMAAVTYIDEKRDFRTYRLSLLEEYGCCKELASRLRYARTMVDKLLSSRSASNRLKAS
inactive: [1] 0.027 | silmitasertib 0.005 | [2] 0.022 | entospletinib 0.072
active: vorinostat -0.638

PPP1R12B isoform 6 (UniProt O60237)
inactive: [1] 0.168 | vorinostat -0.063 | silmitasertib 0.091 | [2] -0.005 | entospletinib -0.052

PTPN1 (UniProt P18031)
inactive: [1] -0.005 | silmitasertib 0.04 | [2] 0.012 | entospletinib 0.048
active: vorinostat -0.29

PGLS (UniProt O95336)
inactive: [1] -0.08 | vorinostat 0.079 | silmitasertib -0.034 | [2] 0.072 | entospletinib 0.003
